From the supplement of paper PMC11732987, “Enantioselective OTUD7B fragment discovery through chemoproteomics screening and high-throughput optimisation” (Communications Chemistry, 2025)

How the values were obtained:
Test in all cases: log2 ratio of Biotin-Ahx-Ub-VS probe labelling (fragment/DMSO); higher = less target engagement (more negative = stronger competition), active = hit call of the paper (q ≤ 0.05, log2 ratio ≤ -1)
Settings in all cases: compound concentration: 200 uM; treatment time: 3 h
USP34 = USP34 (UniProt Q70CQ2)
Sequence of USP34 (Q70CQ2 whole entry, the tested form may be a part): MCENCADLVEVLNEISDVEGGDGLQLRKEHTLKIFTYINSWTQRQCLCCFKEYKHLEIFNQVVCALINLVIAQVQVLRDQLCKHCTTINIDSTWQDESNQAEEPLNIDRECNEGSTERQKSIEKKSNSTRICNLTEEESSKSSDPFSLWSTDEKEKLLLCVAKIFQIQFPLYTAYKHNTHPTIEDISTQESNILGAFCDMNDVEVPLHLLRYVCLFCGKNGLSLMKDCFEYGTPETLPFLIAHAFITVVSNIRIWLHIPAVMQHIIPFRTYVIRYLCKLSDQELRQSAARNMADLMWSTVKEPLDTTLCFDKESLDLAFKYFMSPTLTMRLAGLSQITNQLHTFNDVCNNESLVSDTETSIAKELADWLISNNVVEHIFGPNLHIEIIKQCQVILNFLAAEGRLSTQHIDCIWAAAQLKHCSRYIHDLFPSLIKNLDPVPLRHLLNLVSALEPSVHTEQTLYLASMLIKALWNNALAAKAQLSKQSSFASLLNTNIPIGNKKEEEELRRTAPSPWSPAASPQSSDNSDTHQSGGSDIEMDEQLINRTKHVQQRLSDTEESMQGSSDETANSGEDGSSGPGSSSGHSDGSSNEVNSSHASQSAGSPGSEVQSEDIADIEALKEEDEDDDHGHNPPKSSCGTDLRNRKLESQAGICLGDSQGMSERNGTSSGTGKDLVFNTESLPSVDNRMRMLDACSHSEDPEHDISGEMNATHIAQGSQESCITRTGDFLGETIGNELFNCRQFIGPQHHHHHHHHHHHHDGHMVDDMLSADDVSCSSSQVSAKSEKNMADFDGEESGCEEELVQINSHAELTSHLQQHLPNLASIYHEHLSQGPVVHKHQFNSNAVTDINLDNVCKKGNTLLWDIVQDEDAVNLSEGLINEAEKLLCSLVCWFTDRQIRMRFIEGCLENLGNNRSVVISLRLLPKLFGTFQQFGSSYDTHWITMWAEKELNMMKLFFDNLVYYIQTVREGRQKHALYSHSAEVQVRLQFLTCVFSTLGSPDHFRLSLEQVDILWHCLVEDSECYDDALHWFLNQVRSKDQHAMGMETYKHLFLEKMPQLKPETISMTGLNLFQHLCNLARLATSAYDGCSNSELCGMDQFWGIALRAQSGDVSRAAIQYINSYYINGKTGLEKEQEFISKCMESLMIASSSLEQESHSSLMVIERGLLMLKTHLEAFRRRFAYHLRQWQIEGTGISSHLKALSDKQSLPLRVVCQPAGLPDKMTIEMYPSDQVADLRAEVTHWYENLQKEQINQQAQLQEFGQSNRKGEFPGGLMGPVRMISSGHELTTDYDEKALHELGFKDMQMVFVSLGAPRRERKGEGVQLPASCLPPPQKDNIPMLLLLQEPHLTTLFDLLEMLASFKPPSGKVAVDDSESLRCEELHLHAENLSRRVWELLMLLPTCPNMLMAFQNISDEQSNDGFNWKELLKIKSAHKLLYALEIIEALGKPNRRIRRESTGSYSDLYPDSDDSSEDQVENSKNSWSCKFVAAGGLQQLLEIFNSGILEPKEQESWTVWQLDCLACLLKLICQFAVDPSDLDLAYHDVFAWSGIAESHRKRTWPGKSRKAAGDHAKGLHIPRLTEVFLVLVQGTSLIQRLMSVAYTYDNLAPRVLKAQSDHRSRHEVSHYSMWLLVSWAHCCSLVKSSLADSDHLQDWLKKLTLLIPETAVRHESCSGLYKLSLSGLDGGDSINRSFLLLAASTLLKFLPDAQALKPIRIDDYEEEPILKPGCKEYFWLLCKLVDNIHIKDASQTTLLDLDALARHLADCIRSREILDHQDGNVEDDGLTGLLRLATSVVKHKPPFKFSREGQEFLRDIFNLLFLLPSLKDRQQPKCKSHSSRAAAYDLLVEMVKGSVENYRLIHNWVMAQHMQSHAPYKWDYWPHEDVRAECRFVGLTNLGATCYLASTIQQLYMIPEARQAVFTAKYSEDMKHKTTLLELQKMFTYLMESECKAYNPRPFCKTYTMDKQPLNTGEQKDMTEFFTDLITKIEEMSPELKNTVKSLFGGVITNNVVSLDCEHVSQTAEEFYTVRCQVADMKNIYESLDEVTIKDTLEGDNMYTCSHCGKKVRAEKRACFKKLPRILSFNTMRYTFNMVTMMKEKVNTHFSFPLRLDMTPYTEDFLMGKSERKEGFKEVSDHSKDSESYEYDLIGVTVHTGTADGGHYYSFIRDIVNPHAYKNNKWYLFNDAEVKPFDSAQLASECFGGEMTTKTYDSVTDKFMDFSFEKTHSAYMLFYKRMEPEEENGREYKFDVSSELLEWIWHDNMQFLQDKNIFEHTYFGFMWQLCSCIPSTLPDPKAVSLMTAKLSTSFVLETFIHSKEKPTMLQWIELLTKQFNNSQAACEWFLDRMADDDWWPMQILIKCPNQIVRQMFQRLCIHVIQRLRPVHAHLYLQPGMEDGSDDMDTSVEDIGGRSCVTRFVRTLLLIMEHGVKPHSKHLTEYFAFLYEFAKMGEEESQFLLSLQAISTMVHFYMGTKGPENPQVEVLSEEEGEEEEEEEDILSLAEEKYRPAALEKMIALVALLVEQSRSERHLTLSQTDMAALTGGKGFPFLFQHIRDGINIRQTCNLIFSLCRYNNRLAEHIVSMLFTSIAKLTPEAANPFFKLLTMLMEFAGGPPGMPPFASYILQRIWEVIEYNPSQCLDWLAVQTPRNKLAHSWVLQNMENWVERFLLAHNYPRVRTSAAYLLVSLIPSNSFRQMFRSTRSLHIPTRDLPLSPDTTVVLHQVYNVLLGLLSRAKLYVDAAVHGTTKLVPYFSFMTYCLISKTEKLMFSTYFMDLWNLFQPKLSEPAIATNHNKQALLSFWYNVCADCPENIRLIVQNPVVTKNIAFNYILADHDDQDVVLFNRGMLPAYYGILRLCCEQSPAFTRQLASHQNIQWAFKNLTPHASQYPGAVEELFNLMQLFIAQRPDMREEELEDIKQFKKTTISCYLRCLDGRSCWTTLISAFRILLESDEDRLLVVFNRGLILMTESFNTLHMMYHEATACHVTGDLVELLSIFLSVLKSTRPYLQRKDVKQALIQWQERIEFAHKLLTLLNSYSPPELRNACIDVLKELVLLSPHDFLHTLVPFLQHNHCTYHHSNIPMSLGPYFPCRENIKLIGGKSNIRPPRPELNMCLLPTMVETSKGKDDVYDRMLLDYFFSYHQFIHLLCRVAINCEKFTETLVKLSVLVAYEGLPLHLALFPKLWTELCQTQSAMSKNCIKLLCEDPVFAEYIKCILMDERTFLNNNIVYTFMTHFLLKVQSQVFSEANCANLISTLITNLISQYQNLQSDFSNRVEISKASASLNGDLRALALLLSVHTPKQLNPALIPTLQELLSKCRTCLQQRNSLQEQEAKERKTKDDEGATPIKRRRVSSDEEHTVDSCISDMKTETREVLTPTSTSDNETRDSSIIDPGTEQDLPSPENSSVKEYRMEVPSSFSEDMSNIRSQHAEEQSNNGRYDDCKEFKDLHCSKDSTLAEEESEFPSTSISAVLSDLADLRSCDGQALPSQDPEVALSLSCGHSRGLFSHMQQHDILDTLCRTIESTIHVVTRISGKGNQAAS
How it was run: (§1)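 Each value is an average log2 ratio of fragment to vehicle, tested by unpaired t-test. The underlying Spectronaut label-free quantities were global-median-normalised, and only proteins with ≥2 unique peptides were included. Triplicate HEK293T lysate samples (495 µg) were exposed to fragment at 200 µM or vehicle for 3 h, then to Biotin-Ahx-Ub-VS at 0.5 µM final for 1 h, before NeutrAvidin enrichment of labelled DUBs, LysC and trypsin digestion, and diaPASEF LC-MS/MS.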

USP36 = target: T1, USP36 (UniProt Q9P275)
T1 sequence (whole entry): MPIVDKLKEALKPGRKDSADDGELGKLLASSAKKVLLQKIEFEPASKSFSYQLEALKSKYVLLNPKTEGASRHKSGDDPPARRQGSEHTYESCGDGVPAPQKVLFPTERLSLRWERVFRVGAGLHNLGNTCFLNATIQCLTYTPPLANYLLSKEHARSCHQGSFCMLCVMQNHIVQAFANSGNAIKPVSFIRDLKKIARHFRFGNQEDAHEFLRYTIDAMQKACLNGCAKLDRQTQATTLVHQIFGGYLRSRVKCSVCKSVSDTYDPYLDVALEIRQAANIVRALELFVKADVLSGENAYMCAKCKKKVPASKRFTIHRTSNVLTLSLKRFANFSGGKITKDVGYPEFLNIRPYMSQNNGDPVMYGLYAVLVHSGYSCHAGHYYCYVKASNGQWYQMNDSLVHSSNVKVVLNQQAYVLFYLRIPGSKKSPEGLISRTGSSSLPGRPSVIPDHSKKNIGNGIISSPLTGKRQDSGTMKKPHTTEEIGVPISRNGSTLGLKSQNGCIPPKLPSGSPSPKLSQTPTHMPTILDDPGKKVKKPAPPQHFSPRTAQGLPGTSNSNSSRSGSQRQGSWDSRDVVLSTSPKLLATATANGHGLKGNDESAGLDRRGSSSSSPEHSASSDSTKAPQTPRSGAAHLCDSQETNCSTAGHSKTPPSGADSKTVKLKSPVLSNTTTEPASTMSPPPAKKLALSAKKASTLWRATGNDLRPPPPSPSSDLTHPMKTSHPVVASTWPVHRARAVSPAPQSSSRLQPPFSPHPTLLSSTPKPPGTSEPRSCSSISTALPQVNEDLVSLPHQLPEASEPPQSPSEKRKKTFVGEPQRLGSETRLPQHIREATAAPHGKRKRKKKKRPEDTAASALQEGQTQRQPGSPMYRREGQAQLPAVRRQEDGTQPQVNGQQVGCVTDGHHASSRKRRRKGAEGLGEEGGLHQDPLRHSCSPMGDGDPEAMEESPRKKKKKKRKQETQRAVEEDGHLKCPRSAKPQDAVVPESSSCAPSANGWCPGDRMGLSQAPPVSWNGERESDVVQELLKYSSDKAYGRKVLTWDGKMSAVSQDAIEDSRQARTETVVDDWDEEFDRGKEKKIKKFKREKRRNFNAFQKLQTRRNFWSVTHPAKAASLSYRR
How it was run: as §1

USP38 = target: T2, USP38 (UniProt Q8NB14)
T2 sequence (whole entry): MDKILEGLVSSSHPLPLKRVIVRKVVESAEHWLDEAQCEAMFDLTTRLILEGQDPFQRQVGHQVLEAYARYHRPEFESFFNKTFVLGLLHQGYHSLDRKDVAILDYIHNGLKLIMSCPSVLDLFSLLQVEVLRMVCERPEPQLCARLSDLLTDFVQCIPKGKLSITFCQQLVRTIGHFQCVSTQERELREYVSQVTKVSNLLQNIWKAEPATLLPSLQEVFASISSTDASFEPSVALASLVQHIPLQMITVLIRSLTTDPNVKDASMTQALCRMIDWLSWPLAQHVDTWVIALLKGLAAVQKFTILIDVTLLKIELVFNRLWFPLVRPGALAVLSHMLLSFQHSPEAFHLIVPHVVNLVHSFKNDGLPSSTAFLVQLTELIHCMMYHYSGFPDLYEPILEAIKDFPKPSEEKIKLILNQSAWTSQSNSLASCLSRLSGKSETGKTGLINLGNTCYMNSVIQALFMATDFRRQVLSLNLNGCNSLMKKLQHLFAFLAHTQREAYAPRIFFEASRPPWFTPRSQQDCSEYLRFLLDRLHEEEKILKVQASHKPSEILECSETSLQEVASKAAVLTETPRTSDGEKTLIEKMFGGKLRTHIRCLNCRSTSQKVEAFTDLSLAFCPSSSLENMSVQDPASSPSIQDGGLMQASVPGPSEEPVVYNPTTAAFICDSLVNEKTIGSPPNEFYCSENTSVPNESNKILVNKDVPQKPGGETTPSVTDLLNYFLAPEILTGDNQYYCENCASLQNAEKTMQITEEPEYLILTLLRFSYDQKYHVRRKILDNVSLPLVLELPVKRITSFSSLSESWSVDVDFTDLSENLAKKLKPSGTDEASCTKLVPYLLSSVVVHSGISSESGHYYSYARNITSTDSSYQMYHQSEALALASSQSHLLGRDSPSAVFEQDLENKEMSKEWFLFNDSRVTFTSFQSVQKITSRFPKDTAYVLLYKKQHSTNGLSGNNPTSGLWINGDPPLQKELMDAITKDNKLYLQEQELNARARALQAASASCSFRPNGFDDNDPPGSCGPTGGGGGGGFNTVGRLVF
How it was run: as §1

USP39 = target: T3, USP39 (UniProt Q53GS9)
T3 sequence (whole entry): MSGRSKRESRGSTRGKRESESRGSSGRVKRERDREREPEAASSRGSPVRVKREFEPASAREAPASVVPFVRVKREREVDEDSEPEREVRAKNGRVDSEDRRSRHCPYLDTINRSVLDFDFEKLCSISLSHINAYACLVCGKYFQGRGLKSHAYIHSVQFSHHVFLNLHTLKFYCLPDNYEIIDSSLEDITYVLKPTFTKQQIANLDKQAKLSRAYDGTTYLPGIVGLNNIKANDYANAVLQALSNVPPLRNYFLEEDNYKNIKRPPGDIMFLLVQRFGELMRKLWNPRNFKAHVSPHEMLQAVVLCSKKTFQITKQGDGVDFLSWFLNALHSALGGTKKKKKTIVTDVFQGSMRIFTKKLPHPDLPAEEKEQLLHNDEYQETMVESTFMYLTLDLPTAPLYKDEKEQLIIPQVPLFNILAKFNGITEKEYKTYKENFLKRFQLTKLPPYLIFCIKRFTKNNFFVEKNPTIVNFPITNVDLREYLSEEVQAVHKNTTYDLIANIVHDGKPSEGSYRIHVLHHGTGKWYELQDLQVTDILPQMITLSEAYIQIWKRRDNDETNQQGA
How it was run: as §1

USP4 = target: T4, USP4 (UniProt Q13107)
T4 sequence (whole entry): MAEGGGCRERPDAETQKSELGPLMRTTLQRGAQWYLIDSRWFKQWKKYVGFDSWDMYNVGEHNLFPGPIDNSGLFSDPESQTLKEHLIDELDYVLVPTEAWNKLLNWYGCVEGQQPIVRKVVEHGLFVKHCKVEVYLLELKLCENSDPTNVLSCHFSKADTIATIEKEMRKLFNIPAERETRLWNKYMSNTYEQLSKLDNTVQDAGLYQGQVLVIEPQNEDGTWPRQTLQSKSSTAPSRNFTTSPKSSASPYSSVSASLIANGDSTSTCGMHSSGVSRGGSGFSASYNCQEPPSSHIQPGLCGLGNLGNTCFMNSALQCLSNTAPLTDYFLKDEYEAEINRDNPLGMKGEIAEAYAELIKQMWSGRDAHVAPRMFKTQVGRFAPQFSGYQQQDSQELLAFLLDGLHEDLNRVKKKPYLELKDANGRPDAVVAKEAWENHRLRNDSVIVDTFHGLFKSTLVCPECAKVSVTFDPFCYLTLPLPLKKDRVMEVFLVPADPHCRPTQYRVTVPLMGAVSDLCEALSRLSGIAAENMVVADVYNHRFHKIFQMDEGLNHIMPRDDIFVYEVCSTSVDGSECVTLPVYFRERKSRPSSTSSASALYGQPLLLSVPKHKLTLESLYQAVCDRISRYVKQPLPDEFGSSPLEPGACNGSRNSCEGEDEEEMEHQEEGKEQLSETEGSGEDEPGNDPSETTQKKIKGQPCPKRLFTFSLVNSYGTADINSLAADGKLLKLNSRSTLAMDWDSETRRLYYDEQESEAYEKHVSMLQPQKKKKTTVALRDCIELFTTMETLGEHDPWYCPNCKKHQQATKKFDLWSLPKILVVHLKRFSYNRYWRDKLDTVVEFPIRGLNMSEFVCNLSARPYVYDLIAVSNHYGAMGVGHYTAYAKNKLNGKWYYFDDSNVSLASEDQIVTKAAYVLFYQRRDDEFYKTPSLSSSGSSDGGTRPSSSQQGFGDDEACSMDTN
How it was run: as §1

Measured: log2 ratio of Biotin-Ahx-Ub-VS probe labelling

O=C(CCl)NC1CCN(C(=O)C2CCCCC2)CC1
inactive: USP34 0.0203 | USP36 -0.0678 | USP38 0.166 | USP39 0.187 | USP4 -0.0463
